Results filed as inconclusive are left out. Activity calls are given as the source filed them. Unless noted, the call rests on the fitted dose curve; in most records, active means well fitted cell-killing curve with a large enough effect; inconclusive means small, poorly fitted or top-dose-only effect, or effect the other way; inactive means no such curve, though single readings can be large or run the other way.
What was measured:
[1] = Quantitative High-Throughput drug screen in 47 multiple myeloma cell lines against the NCATS MIPE library collection: XG1_PLB cell viability assay (AID 1919866); further: nearly all actives have a fitted effect of over 35% in size
Method in brief: (§1)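 Myeloma cells (500/well) treated with MIPE 4.0 compounds for 48 h at 37 °C, 5% CO2. Viability read as ATP via CellTiter-Glo luminescence after 5 min at RT; DMSO-only wells = 100%, media-only = 0% viability.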

[2] = Quantitative High-Throughput drug screen in 47 multiple myeloma cell lines against the NCATS MIPE library collection: VP6_DJ cell viability assay (AID 1919867); further: nearly all actives have a fitted effect of over 40% in size
Method in brief: as §1

[3] = Quantitative High-Throughput drug screen in 47 multiple myeloma cell lines against the NCATS MIPE library collection: UTMC2_PLB cell viability assay (AID 1919868); settings: CellTiter-Glo ATP luminescence, 48 h; viability (% of DMSO control): at 45.8 µM (top of the series) unless noted; further: nearly all actives have a fitted effect of over 55% in size
Method in brief: as §1

[4] = Quantitative High-Throughput drug screen in 47 multiple myeloma cell lines against the NCATS MIPE library collection: PCM6_Riken cell viability assay (AID 1919870); further: nearly all actives have a fitted effect of over 30% in size
Method in brief: as §1

[5] = Quantitative High-Throughput drug screen in 47 multiple myeloma cell lines against the NCATS MIPE library collection: OPM2_DSMZ cell viability assay (AID 1919872); further: nearly all actives have a fitted effect of over 30% in size
Method in brief: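 Approved and investigational drugs from MIPE 4.0 were added by pin tool to 500 cells per well. After 48 hours at 37C, ATP-based CellTiter-Glo luminescence indicated remaining viability.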

[6] = Quantitative High-Throughput drug screen in 47 multiple myeloma cell lines against the NCATS MIPE library collection: KMS28BM_JCRB cell viability assay (AID 1919874); further: nearly all actives have a fitted effect of over 35% in size
Method in brief: as §1

[7] = qHTS drug screen for cell cycle checkpoint inhibitors in PARPi-resistant BRCA-mutant ovarian cancer cell lines. (AID 1963452; calls by dose curve); settings: PEO1/OlaR viability, CellTiter-Glo luminescence, 96 h; for Z-AUC: stronger effect = lower value
Method in brief: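 PEO1, PEO4 and PEO1/OlaR ovarian cancer cells, 600 per well, exposed 96 h at 37C to a dilution series. Viability read by CellTiter-Glo luminescence, normalized to DMSO and empty wells; activity summarized as Z-AUC.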

[8] = Quantitative High-Throughput drug screen in 47 multiple myeloma cell lines against the NCATS MIPE library collection: PE2_PLB cell viability assay (AID 1919869); further: nearly all actives have a fitted effect of over 35% in size
Method in brief: as §1

[9] = Quantitative High-Throughput drug screen in 47 multiple myeloma cell lines against the NCATS MIPE library collection: RPMI8226_ATCC cell viability assay (AID 1919871); further: nearly all actives have a fitted effect of over 30% in size
Method in brief: as §1

[10] = Quantitative High-Throughput drug screen in 47 multiple myeloma cell lines against the NCATS MIPE library collection: KMS11_JCRBsus cell viability assay (AID 1919873); further: nearly all actives have a fitted effect of over 50% in size
Method in brief: as §1

[11] = qHTS for identification of novel therapeutic agents for treatment of microphthalmiaassociated transcription factor (MiT) renal cell carcinoma (RCC) (AID 1963991; calls by dose curve); settings: CellTiter-Glo, 48 h; for Potency: active = Z-AUC below -0.8 in all three lines; for z-score: stronger effect = lower value
Method in brief: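 Viability of three TFE3-fusion renal carcinoma lines measured by CellTiter-Glo after 48 h treatment with each of 1912 compounds at 11 concentrations. Responses scaled between DMSO (100%) and empty wells (0%) before curve fitting.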

[12] = measured here: PEO1 parental Z-AUC
[13] = TFE3-RCC UOK109 viability, measured here: UOK109 Z-AUC
[14] = TFE3-RCC viability, measured here: UOK124 Z-AUC
[15] = TFE3-RCC viability, measured here: UOK145 Z-AUC
Potency means the concentration at half of the fitted maximal effect.

Compound: CC(=O)OCC(=O)[C@@]1(O)[C@H](C)C[C@H]2[C@@H]3C=C(C)C4=Cc5c(cnn5-c5ccccc5)C[C@]4(C)[C@@H]3[C@@H](O)C[C@@]21C
- Potency [1]: 5.26 µM (active)
- Potency [2]: 9.35 µM (active)
- Potency [3]: 11.8 µM (active)
- Potency [4]: 3.32 µM (active)
- Potency [5]: 20.9 µM (active)
- Potency [6]: inactive
- Z-AUC [7]: -0.679 (inactive)
- Z-AUC [7, 12]: 0.732
- Z-AUC ([7]; measured here: PEO4 Z-AUC): -0.158

Compound: c1ccc2c(CCNc3ccc(Nc4ccncc4)cc3)c[nH]c2c1
- Potency [1]: 20.9 µM (active)
- Potency [2]: 23.5 µM (active)
- Potency [8]: 16.6 µM (active)
- Potency [4]: 20.9 µM (active)
- Potency [9]: 20.9 µM (active)
- Potency [5]: inactive
- Potency [10]: 14.8 µM (active)
- Potency [6]: 11.8 µM (active)
- Potency [7]: 1.23 µM (active)
- Z-AUC [7, 12]: -1.4
- Z-AUC ([7]; measured here: PEO4 Z-AUC): -1.17

Compound: OCCCNc1cc(-c2ccnc(Nc3cccc(Cl)c3)n2)ccn1
- Potency [1]: 0.0418 µM (active)
- Potency [2]: 0.0235 µM (active)
- Potency [3]: 0.0418 µM (active)
- Potency [4]: 0.0166 µM (active)
- Potency [9]: 0.187 µM (active)
- Potency [5]: 0.235 µM (active)
- Potency [10]: 0.0526 µM (active)
- Potency [6]: 0.0935 µM (active)
- Z-AUC [7]: -1.99 (inactive)
- Z-AUC [7, 12]: -2.3
- Z-AUC ([7]; measured here: PEO4 Z-AUC): -2.17
- Potency ([11]; TFE3-RCC UOK109 viability): 0.209 µM (active)
- z-score [11, 13]: -1.57
- z-score [11, 14]: -0.939
- z-score [11, 15]: -2.05

Compound: O=C(CCCCCCC(=O)Nc1ccc([C@H]2O[C@@H](CSc3nc(-c4ccccc4)c(-c4ccccc4)o3)C[C@@H](c3ccc(CO)cc3)O2)cc1)NO
- Potency [1]: 10.5 µM (active)
- Potency [2]: 7.43 µM (active)
- Potency [3]: 8.33 µM (active)
- Potency [4]: 13.2 µM (active)
- Potency [5]: 20.9 µM (active)
- Potency [10]: 11.8 µM (active)
- Potency [6]: 13.2 µM (active)
- Z-AUC [7]: 0.612 (inactive)
- Z-AUC [7, 12]: 1.26
- Z-AUC ([7]; measured here: PEO4 Z-AUC): 0.641

Compound: Cc1cc(Nc2cc(N3CCN(C)CC3)nc(Sc3ccc(NC(=O)C4CC4)cc3)n2)n[nH]1
- Potency [1]: 4.18 µM (active)
- Potency [2]: 18.7 µM (active)
- Potency [3]: 0.001 µM (active)
- Potency [4]: 23.5 µM (active)
- Potency [5]: 20.9 µM (active)
- Potency [10]: 2.35 µM (active)
- Potency [6]: 6.62 µM (active)
- Z-AUC [7]: 0.654 (inactive)
- Z-AUC [7, 12]: -0.131
- Z-AUC ([7]; measured here: PEO4 Z-AUC): -0.437

Compound: CNC(=O)c1ccc(N2C(=S)N(c3cnc(C#N)c(C(F)(F)F)c3)C(=O)C23CCC3)cc1F
- Potency [1]: 0.264 µM (active)
- Potency [2]: 1.05 µM (active)
- Potency [3]: 3.32 µM (active)
- Potency [4]: 0.833 µM (active)
- Potency [5]: inactive
- Potency [10]: inactive
- Potency [6]: inactive
- Z-AUC [7]: 0.293 (inactive)
- Z-AUC [7, 12]: -0.208
- Z-AUC ([7]; measured here: PEO4 Z-AUC): 0.0749

Compound: CNC(=O)CN1CCC(Oc2cc3c(Nc4cccc(Cl)c4F)ncnc3cc2OC)CC1
- Potency [1]: 0.0235 µM (active)
- Potency [2]: 0.0187 µM (active)
- Potency [3]: 0.0332 µM (active)
- Potency [4]: 0.0235 µM (active)
- Potency [5]: 0.0833 µM (active)
- Potency [10]: 0.0372 µM (active)
- Potency [6]: 0.0187 µM (active)
- Z-AUC [7]: 0.332 (inactive)
- Z-AUC [7, 12]: 0.682
- Z-AUC ([7]; measured here: PEO4 Z-AUC): 0.199
- Potency ([11]; TFE3-RCC UOK109 viability): 1.87 µM (active)
- z-score [11, 13]: -2.86
- z-score [11, 14]: -2.18
- z-score [11, 15]: -1.75
